Laboratory results: PubChem BioAssay (EPA / NIEHS)
Activity calls are given as the source filed them. How the source made its calls: active means hit-call score of the fitted dose curve at least 0.9, where 1 is the maximum; inactive means score below 0.9.

Experiment: CCTE_Shafer_MEA_acute_interburst_interval_mean: CCTE's Neural Acute Assay for Mean Interburst Interval, Shafer Lab (AID 2284016);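 further: percent change of mean interburst interval versus each well's own pre-dose baseline; curves fitted for decrease in interburst interval relative to DMSO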
In short: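 MEA recording of spontaneous network bursting in primary rat cortical cultures; mean interburst interval was compared before and after a 40-min compound exposure (0.03-40 uM) and expressed as percent change, relative to DMSO.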
With `OCCCCO` the outcome was “inactive”. In the case of `N#Cc1cccnc1`, the outcome is reported as “inactive”. With `Cc1ccccc1OP(=O)(Oc1ccccc1C)Oc1ccccc1C` the AC50 was 23.5 µM (active). In the case of `CCCCOC(=O)COC(=O)c1ccccc1C(=O)OCCCC`, the outcome is reported as “inactive”. With `Cc1cc(C(F)(C(F)(F)F)C(F)(F)F)ccc1NC(=O)c1cccc(I)c1C(=O)NC(C)(C)CS(C)(=O)=O` the outcome was “inactive”. For `CN(C)C(=S)S`, the outcome was “inactive”. With `Oc1ccc(Cc2ccc(O)cc2)cc1` the outcome was “inactive”. For `CC1(C)[C@H](C(=O)O[C@H](C#N)c2cccc(Oc3ccccc3)c2)[C@@H]1/C=C(\Cl)C(F)(F)F`, the AC50 was 1.29 µM (active). With `CS(=O)(=O)c1ccc(C(=O)C2C(=O)CCCC2=O)c(Cl)c1COCC(F)(F)F` the outcome was “inactive”. With `Oc1cc(Cl)c(Cl)cc1Cl` the outcome was “inactive”. With `O=C(Cc1ccccc1)OCCc1ccccc1` the outcome was “inactive”. For `CC(C)(C)c1ccccc1O`, the outcome was “inactive”. In the case of `Clc1cccc(Cl)c1Cl`, the outcome is reported as “inactive”. With `CCCCCCCCCCCCc1cccc(S(=O)(=O)O)c1` the outcome was “inactive”. With `CC(C)[C@@H](Nc1ccc(C(F)(F)F)cc1Cl)C(=O)OC(C#N)c1cccc(Oc2ccccc2)c1` (stereo not given in full) the AC50 was 2.12 µM (active).

Experiment: CCTE_Shafer_MEA_acute_burst_percentage_mean: CCTE's Neural Acute Assay for Percentage of Spikes in a Burst, Shafer Lab (AID 2284017);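 on AC50: curve fitted for loss of signal so potency reflects decreased burst percentage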
In short: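 Compounds were tested at 0.03-40 uM on primary rat cortical neuron networks grown over microelectrodes, with at least three wells per compound. Spontaneous firing was recorded for 40 min before and 40 min after dosing, and the change in burst percentage was computed per well.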
With `OCCCCO` the outcome was “inactive”. With `N#Cc1cccnc1` the outcome was “inactive”. For `Cc1ccccc1OP(=O)(Oc1ccccc1C)Oc1ccccc1C`, the AC50 was 26.3 µM (active). In the case of `CCCCOC(=O)COC(=O)c1ccccc1C(=O)OCCCC`, the outcome is reported as “inactive”. With `Cc1cc(C(F)(C(F)(F)F)C(F)(F)F)ccc1NC(=O)c1cccc(I)c1C(=O)NC(C)(C)CS(C)(=O)=O` the AC50 was 5.38 µM (active). With `CN(C)C(=S)S` the outcome was “inactive”. For `Oc1ccc(Cc2ccc(O)cc2)cc1`, the outcome was “inactive”. In the case of `CC1(C)[C@H](C(=O)O[C@H](C#N)c2cccc(Oc3ccccc3)c2)[C@@H]1/C=C(\Cl)C(F)(F)F`, the AC50 is reported as 0.841 µM (active). In the case of `CS(=O)(=O)c1ccc(C(=O)C2C(=O)CCCC2=O)c(Cl)c1COCC(F)(F)F`, the outcome is reported as “inactive”. In the case of `Oc1cc(Cl)c(Cl)cc1Cl`, the AC50 is reported as 36.5 µM (active). For `O=C(Cc1ccccc1)OCCc1ccccc1`, the outcome was “inactive”. For `CC(C)(C)c1ccccc1O`, the AC50 was 20 µM (active). In the case of `Clc1cccc(Cl)c1Cl`, the outcome is reported as “inactive”. With `CCCCCCCCCCCCc1cccc(S(=O)(=O)O)c1` the outcome was “inactive”. With `CC(C)[C@@H](Nc1ccc(C(F)(F)F)cc1Cl)C(=O)OC(C#N)c1cccc(Oc2ccccc2)c1` (stereo not given in full) the AC50 was 0.62 µM (active).
